In the library only some 7.4% were active in any assay of this set; here they are far more common.
NPC1 promoter act: activates the NPC1 promoter; Huh7 NPC1 promoter luciferase reporter, 24 h; Potency, µM (top dose mostly 9.22 µM), actives largely listed as activators; 320,000 compounds, 2.4% hits; AID 485313; note: nearly all actives have a fitted effect of over 60% in size
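Luminescence read-out of NPC1 promoter-driven luciferase in stably transfected Huh7 cells; compounds delivered in DMSO and left 24 h at 37C, 5% CO2, qHTS titration format.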
Rab9 prom act: activates the Rab9 promoter; Huh7 Rab9 promoter-luciferase reporter, luminescence, 24 h; AID 485297; 320,000 compounds, 2.8% hits; Potency, µM (titrated, usually from 9.22 µM), hits mostly activators; note: nearly all actives have a fitted effect of over 60% in size
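Stable Rab9-luc Huh7, 1500 cells/well, 2 h settle; cmpd in DMSO, 24 h, 37 °C/5% CO2; luciferase reagent 10 min RT; luminescence.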
ELG1 genotox: genotoxicity induction in ELG1-luciferase HEK293T cells | HEK293T ELG1-luciferase reporter, luminescence, 16 h | Potency, µM (doses to about 46 µM), most hits filed as activators | 330,000 compounds, 1.3% hits | AID 504466; note: nearly all actives have a fitted effect of over 60% in size
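Step 1: seed 2,000 HEK293T ELG1-luciferase cells per well. Step 2: add compound or DMSO, incubate 16 hr at 37 °C. Step 3: ONE-Glo, 30 min at room temperature, read luminescence.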
FLuc modulator: inhibits or activates purified firefly luciferase, miR-21 counter-screen. P08659. purified FLuc, Km substrates, luminescence inhibition. Potency, µM (doses to about 57.5 µM), actives largely listed as inhibitors. 360,000 compounds, 6.9% hits. AID 588342; note: nearly all actives have a fitted effect of over 55% in size
Target sequence (P08659 whole entry, looked up): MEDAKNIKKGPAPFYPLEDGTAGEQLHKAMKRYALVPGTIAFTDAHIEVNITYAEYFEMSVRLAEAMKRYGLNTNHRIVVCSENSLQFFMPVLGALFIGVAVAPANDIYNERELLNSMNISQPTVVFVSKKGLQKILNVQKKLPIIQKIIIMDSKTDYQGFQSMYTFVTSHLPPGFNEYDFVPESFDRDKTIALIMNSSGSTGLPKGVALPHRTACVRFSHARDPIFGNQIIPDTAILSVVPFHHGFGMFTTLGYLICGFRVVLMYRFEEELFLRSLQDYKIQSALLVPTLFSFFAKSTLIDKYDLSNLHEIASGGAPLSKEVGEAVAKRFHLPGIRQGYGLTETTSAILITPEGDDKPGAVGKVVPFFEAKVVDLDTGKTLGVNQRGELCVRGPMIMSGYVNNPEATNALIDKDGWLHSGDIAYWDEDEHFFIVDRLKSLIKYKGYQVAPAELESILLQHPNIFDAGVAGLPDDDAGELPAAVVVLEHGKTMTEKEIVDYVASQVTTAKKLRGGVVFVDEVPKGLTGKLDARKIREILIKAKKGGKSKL
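Purified P. pyralis luciferase (10nM final) with 10uM D-luciferin and 10uM ATP (Km levels) in 50mM Tris acetate pH 7.5, 10mM Mg acetate, 0.01% Tween-20, 0.05% BSA; qHTS 6-point titration, ~60 µM downward; luminescence read.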
SMN2 splice enh: increases expression of the SMN2 splice variant; AID 1458; 210,000 compounds, 2.8% hits; Potency, µM (doses to about 46.1 µM), hits mostly activators; HEK293 SMN2-luciferase splicing reporter, luminescence, 30-36 h; note: nearly all actives have a fitted effect of over 55% in size
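HEK293 cells carry an SMN2 […]–luciferase reporter in which exon 7 inclusion puts luciferase in frame. Cells were plated 10-12 h before compound addition, then incubated 30-36 h at 37C. ONE-Glo luminescence was read; sodium butyrate at 4.5 mM final served as control.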
Hits are given with their value; [ ] = dose if it differs, or a comment. Calls come from the whole dose curve; as a rule, active = well fitted curve in the direction sought with a large enough effect; inconclusive = small, poorly fitted or top-dose-only effect, or another doubt; inactive = no such curve, though single readings can be large; an effect the other way counts as inactive or inconclusive.

Screening C#Cc1ccc([C@@H]2C=C(C(=O)N3CCOCC3)O[C@H](OCC)[C@H]2CCCO)cc1 returned NPC1 promoter act inactive, Rab9 prom act inactive, ELG1 genotox inactive and FLuc modulator inactive.
`CC(C)(C)c1ccc(-c2nc(N)nc(N)n2)cc1` gave NPC1 promoter act inconclusive, Rab9 prom act inconclusive, ELG1 genotox inconclusive and FLuc modulator 2.1µM.
For COc1ccc(/C=N/OC(=O)c2ccc(Cl)cc2)c(Cl)c1OC the results were NPC1 promoter act inactive, Rab9 prom act inactive, ELG1 genotox inactive and FLuc modulator inactive.
`CC1(C)Cc2c(sc(NC(=O)c3ccccc3)c2C(=O)O)CO1` gave NPC1 promoter act inconclusive, Rab9 prom act inconclusive, ELG1 genotox inactive, FLuc modulator 6.7µM and SMN2 splice enh inconclusive.
Screening Cc1nnc(N/N=C\c2ccc(-c3cccc(C(=O)O)c3)o2)n1N returned NPC1 promoter act inactive, Rab9 prom act inconclusive, ELG1 genotox inactive, FLuc modulator 11µM and SMN2 splice enh inactive.
N/C(=N\OC(=O)CC1CCCCC1)c1ccc(Br)cc1 was read as NPC1 promoter act inactive, Rab9 prom act inactive, ELG1 genotox inactive and FLuc modulator inconclusive.
For Cc1ccc(-c2csc(SCC(=O)c3c(N)n(C4CC4)c(=O)[nH]c3=O)n2)cc1 the results were NPC1 promoter act inactive, Rab9 prom act inactive, ELG1 genotox inactive and FLuc modulator inactive.
Screening COc1ccc(C(=O)Cc2ccc(F)cc2)c(OC)c1 returned NPC1 promoter act inconclusive, Rab9 prom act inconclusive, ELG1 genotox inconclusive, FLuc modulator 16.9µM and SMN2 splice enh inconclusive.
Screening O=C(Nc1ccc(SC(F)F)cc1)c1ccc2c(=O)n3c(nc2c1)CCC3 returned NPC1 promoter act inactive, Rab9 prom act inconclusive, ELG1 genotox inactive and FLuc modulator 2.4µM.
Screening Nc1nc2c(s1)CCCCCCCCCC2 returned NPC1 promoter act inactive, Rab9 prom act inactive, ELG1 genotox inactive and FLuc modulator inactive.
For Cc1ccc(C(=O)Nc2cccc(-c3nc4ncccc4o3)c2)cc1 the results were NPC1 promoter act inactive, Rab9 prom act inactive, ELG1 genotox inactive and FLuc modulator 13.5µM.
Screening Cc1nc2ccccc2cc1OCc1ccccc1 returned NPC1 promoter act inactive, Rab9 prom act inactive, ELG1 genotox inactive, FLuc modulator 16.9µM and SMN2 splice enh inactive.
`CCOC(=O)c1ccc(NC(=O)Nc2ccccn2)cc1` gave NPC1 promoter act 2.51µM, Rab9 prom act 1.26µM, ELG1 genotox inconclusive and FLuc modulator 2.69µM.
Cc1cc(NC(=O)CSc2nc3c(sc4ccccc43)c(=O)n2CCc2ccccc2)n[nH]1 was read as NPC1 promoter act inactive, Rab9 prom act inactive, ELG1 genotox inconclusive, FLuc modulator inactive and SMN2 splice enh inactive.
Screening O=C(Nc1ccccn1)c1cccc(S(=O)(=O)N2CCCCC2)c1 returned NPC1 promoter act inactive, Rab9 prom act inactive, ELG1 genotox inactive, FLuc modulator inactive and SMN2 splice enh inactive.
For Clc1ccccc1-c1ncc(-c2ccccc2)o1 the results were NPC1 promoter act 2.5µM, Rab9 prom act 2.8µM, ELG1 genotox 4.6µM and FLuc modulator 1.3µM.
Cc1occc1C(=O)Nc1cc(C(F)(F)F)ccc1Cl was read as NPC1 promoter act inactive, Rab9 prom act inactive, ELG1 genotox inactive, FLuc modulator inactive and SMN2 splice enh 25.1µM.
Screening CCOC(=O)N1CCN(C(=O)c2cc3cc(OC)c(OC)cc3[nH]2)CC1 returned NPC1 promoter act inactive, Rab9 prom act inactive, ELG1 genotox inactive and FLuc modulator inactive.
O=C(CSc1nnc2ccccn12)N1CCc2ccccc2C1 was read as NPC1 promoter act inconclusive, Rab9 prom act inactive, ELG1 genotox inconclusive, FLuc modulator inconclusive and SMN2 splice enh inactive.
O=C(NCC1CCCN(C(=O)c2cscn2)C1)c1ccccc1Cl (stereo not given) was read as NPC1 promoter act inactive, Rab9 prom act inactive, ELG1 genotox inactive and FLuc modulator inconclusive.
CC(C)(C)c1ccc(C(=O)NCc2nnc(SCC(=O)NC3CCCC3)o2)cc1 was read as NPC1 promoter act inactive, Rab9 prom act inactive, ELG1 genotox inactive and FLuc modulator inconclusive.
NC(=O)C1=NOC(CNc2ncc(C(F)(F)F)cc2Cl)C1 (stereo not given) was read as NPC1 promoter act inactive, Rab9 prom act inconclusive, ELG1 genotox 23µM, FLuc modulator inconclusive and SMN2 splice enh inactive.
For O=C(Nc1cccc(C(=O)O)c1)/C(=C\c1ccccc1)NC(=O)c1ccccc1 the results were NPC1 promoter act inactive, Rab9 prom act inconclusive, ELG1 genotox inactive, FLuc modulator inactive and SMN2 splice enh inactive.
CC1CCC(NC(=O)c2ccc(CS(=O)(=O)c3cccc(C(F)(F)F)c3)o2)CC1 (stereo not given) was read as FLuc modulator inactive and SMN2 splice enh inactive.
`Cc1ccc(NC(=O)c2ccc3c(O)c(S(=O)(=O)c4ccccc4)c(=O)[nH]c3c2)cc1Cl` gave FLuc modulator 10.7µM.
Screening CCN=c1scc(-c2ccco2)n1/N=C/c1ccc(OC)c(O)c1 returned FLuc modulator 5.4µM and SMN2 splice enh inconclusive.
For NS(=O)(=O)c1ccc(CNC(=S)NC2CC2)cc1 the results were NPC1 promoter act inactive, Rab9 prom act inactive, ELG1 genotox inactive and FLuc modulator inactive.
Screening O=C(Nc1nnc(S(=O)(=O)N2CCCCCC2)s1)c1ccccc1F returned NPC1 promoter act inactive, Rab9 prom act inactive, ELG1 genotox inactive and FLuc modulator 17µM.
`CCn1nc(C(=O)OCC(=O)c2ccc3c(c2)OCCO3)c2ccccc2c1=O` gave NPC1 promoter act inactive, Rab9 prom act inactive, ELG1 genotox inactive, FLuc modulator 2.4µM and SMN2 splice enh inactive.
For O=C(Nc1nccs1)C1=COCCO1 the results were ELG1 genotox inactive.
`COc1ccc(CC(=O)Nc2ccc(-c3nnc(-c4ccccc4)o3)cc2)cc1OC` gave NPC1 promoter act inactive, Rab9 prom act inactive, ELG1 genotox inactive, FLuc modulator inactive and SMN2 splice enh inactive.
Screening Cc1cccc(C(=O)N/N=C/c2ccoc2)c1 returned NPC1 promoter act inactive, Rab9 prom act inactive, ELG1 genotox inactive and FLuc modulator inconclusive.
Screening COc1ccc(/C=C/C(=O)NC(=S)NNC(=O)Cc2cccs2)cc1 returned NPC1 promoter act inactive, Rab9 prom act inactive, ELG1 genotox inconclusive, FLuc modulator inactive and SMN2 splice enh 13µM.
For O=C(Nc1cccc(C(F)(F)F)c1)c1cc(-c2cccs2)on1 the results were NPC1 promoter act inactive, Rab9 prom act inactive, ELG1 genotox inactive, FLuc modulator inconclusive and SMN2 splice enh inactive.
Cc1ccc(NC(=O)CSc2ncccc2C(=O)Oc2cccc([N+](=O)[O-])c2)cc1Cl was read as NPC1 promoter act 4.47µM, Rab9 prom act inconclusive, ELG1 genotox 23.1µM, FLuc modulator inconclusive and SMN2 splice enh 11.2µM.

Screening data deposited in PubChem by National Center for Advancing Translational Sciences (NCATS).
